Measured values: the supplement of paper PMC9694430

Tests used:
Assay in all cases: thermal shift delta Tm vs DMSO control; higher = stronger stabilization (binding)
Conditions in all cases: 12.5 µM; protein concentration 2 µM
LOC_OS04G57630-cb004 = system: LOC_OS04G57630-cb004
In short: (§1)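 The melting temperature shift given here is a triplicate mean, measured against protein that received only DMSO. Melting temperatures came from Boltzmann fits of differential scanning fluorimetry data on E. coli-expressed, purified rice kinase domain constructs. Each 19.5 μl well contained 2 μM kinase, 100 mM potassium phosphate pH 7.5, 150 mM NaCl, 10% glycerol, 5 × SYPRO Orange and compound in DMSO. Plates were scanned from 25°C to 95°C at 0.05°C/s.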

LOC_OS05G07850-cb002 = system: LOC_OS05G07850-cb002
In short: as §1

LOC_OS05G16824-cb004 = system: LOC_OS05G16824-cb004
In short: as §1

LOC_OS05G28520-cb001 = system: LOC_OS05G28520-cb001
In short: as §1

LOC_OS05G30820-cb001 = system: LOC_OS05G30820-cb001
In short: as §1

LOC_OS05G43570-cb004 = system: LOC_OS05G43570-cb004
In short: as §1

LOC_OS06G16330-cb003 = system: LOC_OS06G16330-cb003
Sequence of LOC_OS06G16330-cb003 (as listed by the source): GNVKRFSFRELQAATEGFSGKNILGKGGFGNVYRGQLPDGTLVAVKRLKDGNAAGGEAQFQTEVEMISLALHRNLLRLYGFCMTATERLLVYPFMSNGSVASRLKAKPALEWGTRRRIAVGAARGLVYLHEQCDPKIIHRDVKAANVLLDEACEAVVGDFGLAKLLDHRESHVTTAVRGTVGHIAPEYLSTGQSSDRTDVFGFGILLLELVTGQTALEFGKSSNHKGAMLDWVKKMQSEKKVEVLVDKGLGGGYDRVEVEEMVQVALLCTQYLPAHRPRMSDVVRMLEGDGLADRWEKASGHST
In short: as §1

LOC_OS06G22820-cb001 = system: T1, LOC_OS06G22820-cb001
T1 sequence (whole entry): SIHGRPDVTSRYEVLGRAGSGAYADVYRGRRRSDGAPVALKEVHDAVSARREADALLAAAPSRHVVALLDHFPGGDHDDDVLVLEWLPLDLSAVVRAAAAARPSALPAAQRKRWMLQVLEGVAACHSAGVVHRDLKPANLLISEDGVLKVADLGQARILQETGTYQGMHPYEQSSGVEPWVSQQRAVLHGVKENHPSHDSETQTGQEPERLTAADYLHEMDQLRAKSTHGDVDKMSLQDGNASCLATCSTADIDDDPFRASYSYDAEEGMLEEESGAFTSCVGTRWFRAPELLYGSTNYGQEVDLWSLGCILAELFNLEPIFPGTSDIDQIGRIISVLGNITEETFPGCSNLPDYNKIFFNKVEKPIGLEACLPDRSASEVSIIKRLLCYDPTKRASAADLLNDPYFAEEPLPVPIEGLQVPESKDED
In short: as §1

LOC_OS07G06570-cb004 = system: LOC_OS07G06570-cb004
In short: as §1

LOC_OS07G07230-cb001 = system: LOC_OS07G07230-cb001
In short: as §1

Row | Compound | thermal shift delta Tm (LOC_OS04G57630-cb004) | thermal shift delta Tm (LOC_OS05G07850-cb002) | thermal shift delta Tm (LOC_OS05G16824-cb004) | thermal shift delta Tm (LOC_OS05G28520-cb001) | thermal shift delta Tm (LOC_OS05G30820-cb001) | thermal shift delta Tm (LOC_OS05G43570-cb004) | thermal shift delta Tm (LOC_OS06G16330-cb003) | thermal shift delta Tm (LOC_OS06G22820-cb001) | thermal shift delta Tm (LOC_OS07G06570-cb004) | thermal shift delta Tm (LOC_OS07G07230-cb001)
1 | O=c1cc(N2CCOCC2)oc2c(-c3ccccc3)cccc12 | 0.2 °C | 1.02 °C | 0.85 °C | 0.91 °C | 0.41 °C | 0.98 °C | 0.37 °C | 1.05 °C | 0.89 °C | -0.39 °C
2 | CCCNC(=O)Nc1ccc(Oc2ncnc3cc(OC)c(OC)cc23)cc1Cl | 0.94 °C | 5.45 °C | -1.66 °C | -0.19 °C | 0.49 °C | 0.07 °C | 1.43 °C | 0.78 °C | 0.73 °C | 0.03 °C
3 | CC1(C)CNc2cc(NC(=O)c3cccnc3NCc3ccncc3)ccc21 [Motesanib Diphosphate (AMG-706)] | -0.11 °C | 0.52 °C | -3.02 °C | 0.68 °C | 0.49 °C | 0.21 °C | -0.19 °C | 0.37 °C | 0.75 °C | 0.81 °C
4 | CNC(=O)c1cc(Oc2ccc(NC(=O)Nc3ccc(Cl)c(C(F)(F)F)c3)c(F)c2)ccn1 [Regorafenib (BAY 73-4506)] | 0.11 °C | 1.47 °C | -2.37 °C | 0.42 °C | 0.34 °C | 0.38 °C | -0.02 °C | 0.83 °C | 0.59 °C | 0.35 °C
5 | C#Cc1cccc(Nc2ncnc3cc(OCCOC)c(OCCOC)cc23)c1 [Erlotinib] | 0.41 °C | 8.18 °C | -4.3 °C | 0.22 °C | 0.36 °C | -0.04 °C | 3.38 °C | 0.08 °C | 0.67 °C | -0.73 °C
6 | C=CC(=O)N1CCC[C@@H](n2nc(-c3ccc(Oc4ccccc4)cc3)c3c(N)ncnc32)C1 | 1 °C | 6.56 °C | 1.31 °C | -0.3 °C | 0.44 °C | 0.27 °C | 1.99 °C | 0.54 °C | 0.5 °C | 0.64 °C
7 | CC(C)Nc1cc(-c2c[nH]c(C(=O)N[C@H](CO)c3cccc(Cl)c3)c2)c(Cl)cn1 | -0.02 °C | 2.27 °C | -2.75 °C | 0.6 °C | 0.63 °C | 0.49 °C | 0.62 °C | 0.65 °C | 1.26 °C | -0.16 °C
8 | CCCCCCCCCCCCc1ccc(S(=O)(=O)Nc2nncs2)cc1 | -0.02 °C | 0.11 °C | -2.07 °C | 0.11 °C | 0.45 °C | 0.64 °C | 0.11 °C | 0.75 °C | 1.23 °C | 0.24 °C
9 | Cc1ccc(NC(=O)c2ccc(CN3CCN(C)CC3)cc2)cc1Nc1nccc(-c2cccnc2)n1 [Imatinib (STI571)] | 0.39 °C | 2.43 °C | -0.13 °C | 0.71 °C | 0.5 °C | 0.23 °C | 0.3 °C | 0.22 °C | 1.37 °C | 0.97 °C
10 | Cn1cc(/C=C2\C(=O)Nc3cccnc32)c2ccccc21 | 2.07 °C | 9.12 °C | 10.2 °C | 0.86 °C | 0.81 °C | 0.41 °C | 7.67 °C | 0.62 °C | 1.66 °C | 0.42 °C
11 | C[C@@]1(C(=O)Nc2ccc(F)nc2)CCCN1c1nc(Nc2cc(C3CC3)n[nH]2)c2cccn2n1 | 0.45 °C | 6.93 °C | 7.72 °C | 1.51 °C | 0.52 °C | 0.32 °C | 7.13 °C | -0.88 °C | 1.23 °C | 0.05 °C
12 | Cn1c(=O)c(Oc2ccc(F)cc2F)cc2cnc(NC(CCO)CCO)nc21 | -0.25 °C | 0.33 °C | -2.67 °C | 0.51 °C | 0.63 °C | 0.19 °C | -0.27 °C | 0.72 °C | 1.46 °C | 0.54 °C
13 | N#Cc1ccc2ncnc(NCCc3ccccc3)c2c1 [Senexin A] | 0.34 °C | 4.61 °C | 4.32 °C | 0.11 °C | 0.16 °C | 0.23 °C | 2.48 °C | 0.4 °C | 1.46 °C | 0.54 °C
14 | C[S+]([O-])c1ccc(-c2nc(-c3ccc(F)cc3)c(-c3ccncc3)[nH]2)cc1 (stereo not given) | 0.89 °C | 1.83 °C | -0.97 °C | 1.26 °C | 0.6 °C | 1.12 °C | 0.69 °C | 0.87 °C | 1.21 °C | 0.43 °C
15 | O=C(NCCO)c1cccc(-c2cc(Nc3ccc(OC(F)(F)F)cc3)ncn2)c1 | -0.03 °C | 1.54 °C | 0.97 °C | -0.03 °C | 0.29 °C | 0.15 °C | 1.76 °C | 0.84 °C | 0.21 °C | -0.33 °C
16 | COc1cc(Nc2ncc(F)c(Nc3ccc4c(n3)N(COP(=O)(O)O)C(=O)C(C)(C)O4)n2)cc(OC)c1OC [R788 (Fostamatinib) Disodium] | 0.34 °C | 7.08 °C | 6.19 °C | 0.86 °C | 1.5 °C | 0.56 °C | 6.28 °C | 0.9 °C | 1.71 °C | 0.59 °C
17 | CCN1/C(=C/C(C)=O)Sc2ccc(OC)cc21 | -0.02 °C | 2.71 °C | 0.06 °C | 0.32 °C | 0.33 °C | 0.34 °C | -0.18 °C | 0.54 °C | 0.57 °C | 0.23 °C
18 | CC[C@@H](N)CNc1ccnc(-c2cc(-c3cnn(C)c3)ccc2O)n1 | 1.21 °C | 8.12 °C | 8.38 °C | -0.2 °C | 0.07 °C | 0.12 °C | 4.5 °C | 0.55 °C | 0.8 °C | 0.48 °C
19 | CN(C)C[C@@H]1CCn2cc(c3ccccc32)C2=C(C(=O)NC2=O)c2cn(c3ccccc23)CCO1 | -0.32 °C | 5.79 °C | 2.45 °C | 0.65 °C | 0.63 °C | 0.63 °C | 0.27 °C | 0.46 °C | 2.56 °C | 0.33 °C
